D1 agonist = agonists of human D1 dopamine receptor. P21728. HEK293 T-REx D1 cells, calcium flux, agonist mode. activation, % at 2 µM. 360,000 tested, 1% active. AID 504660; note: 0% is about no effect
Target sequence (P21728 whole entry, looked up): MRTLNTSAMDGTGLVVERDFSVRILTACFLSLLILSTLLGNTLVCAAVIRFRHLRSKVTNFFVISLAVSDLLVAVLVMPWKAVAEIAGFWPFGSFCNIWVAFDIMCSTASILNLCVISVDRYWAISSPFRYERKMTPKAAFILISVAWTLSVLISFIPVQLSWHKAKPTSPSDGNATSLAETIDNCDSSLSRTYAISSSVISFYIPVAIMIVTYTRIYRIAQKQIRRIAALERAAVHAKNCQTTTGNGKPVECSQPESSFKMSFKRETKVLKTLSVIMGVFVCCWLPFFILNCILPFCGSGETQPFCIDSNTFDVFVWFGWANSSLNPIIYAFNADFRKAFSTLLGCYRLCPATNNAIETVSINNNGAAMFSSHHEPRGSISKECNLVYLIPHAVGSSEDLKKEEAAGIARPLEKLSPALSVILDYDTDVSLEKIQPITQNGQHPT
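Inducible HEK293 T-REx D1 cells, force-coupled to calcium signalling, were plated at 4000 cells/well with tetracycline and held overnight at 30 C. After no-wash calcium dye loading, compound-evoked calcium rise over 180 s flagged agonists.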
TRHR agonist = activates the human TRH receptor. 360,000 tested, 0.18% active. activation, % at 2 µM. TRHR cells, calcium flux fluo-8, FDSS agonist mode. P34981. AID 493084; note: 0% is about no effect
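Fluo-8-loaded TRHR cells; 10 s baseline, compound added, kinetic Ca2+ fluorescence read 1/s, agonist mode.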
D1 antag = blocks dopamine activation of the human D1 receptor | activity change, negative = inhibition, % at 10 µM | 360,000 tested, 3.2% active | P21728 | AID 504652 | HEK293 TREx D1 cells, calcium flux, dopamine EC80; stronger effect = lower value; in the data active = activity change below about -30%; note: % is set by controls: 0 for no effect and ±100 for the full control effect
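Inducible Hek293 Trex D1 cells (tetracycline, overnight, 30 C). Calcium dye 30–90 min RT. Antagonist mode: EC80 dopamine added after 180 s compound read.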
TRHR PAM = allosterically enhances the human TRH receptor; P34981; TRHR cells, fluo-8 calcium fluorescence, EC20 TRH enhancement; enhancement, % at 2 µM; 360,000 tested, 0.66% active; AID 493056; in the data active = enhancement above about 30%; note: 0% is about no effect
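Enhancer read-out: after compound pinning and an initial kinetic agonist-mode read, an EC20 of TRH (10 nM final) was injected and fluo-8 calcium signal (Ex 480/Em 530) followed at 1 s/cycle for 100 cycles in TRHR-expressing cells.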
D1 PAM = enhances dopamine response at the human D1 receptor; AID 504651; P21728; 360,000 tested, 0.036% active; HEK293 TREx D1 cells, calcium flux, dopamine EC20 potentiation; potentiation, % at 10 µM; in the data active = potentiation above about 30%; note: 0% is about no effect
* = called active by the depositor. The list is not random: actives were taken first. Their share in the collection is about 4.7%. Cut-off read from the data, not from the text of the source, unless noted: active = activation above about 30%; inactive = the rest.

How did S=C(NCc1ccco1)Nc1ccc(Cl)cc1 do in these assays?
D1 agonist: 21; TRHR agonist: 1; D1 antag: -31*; TRHR PAM: -1; D1 PAM: -5

Results for O=C(NCCCc1nc2ccccc2n1Cc1ccc(Cl)cc1)c1ccco1 ?
D1 agonist: 81*; TRHR agonist: -1; D1 antag: -31*; TRHR PAM: 8; D1 PAM: -2

How did COc1ccc(CCNC(=S)Nc2ccccc2)cc1 do in these assays?
D1 agonist: 7; TRHR agonist: -2; D1 antag: -36*; TRHR PAM: 0; D1 PAM: -14

How did COc1cc(CCC(=O)OCC(=O)Nc2ccc(F)cc2F)cc(OC)c1OC do in these assays?
D1 agonist: 16; TRHR agonist: 0; D1 antag: -48*; TRHR PAM: 12; D1 PAM: -2

What do the screens show for `CC(=O)Nc1ccc(NS(=O)(=O)c2ccc3[nH]c4c(c3c2)CCCCC4)cc1`?
D1 agonist: 3; TRHR agonist: 4; D1 antag: 6; TRHR PAM: -8; D1 PAM: -4

How did Cc1cc(C(=O)Nc2ccccc2Cl)c2ccccc2n1 do in these assays?
D1 agonist: 3; TRHR agonist: 1; D1 antag: -4; TRHR PAM: 7; D1 PAM: 2

What do the screens show for `Cc1ccc(Cn2ccnc2SCC(=O)Nc2ccc3c(c2)OCO3)cc1`?
D1 agonist: -1; TRHR agonist: -1; D1 antag: 11; TRHR PAM: 0; D1 PAM: -2

Results for CC(Sc1nnc(-c2ccco2)n1C)C(=O)N1C(C)CCCC1C (configuration not stated) ?
D1 agonist: 5; TRHR agonist: 0; D1 antag: -41*; TRHR PAM: 4; D1 PAM: -4

What do the screens show for `O=C(Nc1cc(S(=O)(=O)N2CCOCC2)ccc1Cl)c1ccc(=O)[nH]c1`?
D1 agonist: 1; TRHR agonist: 0; D1 antag: -1; TRHR PAM: 1; D1 PAM: -4

Results for O=C(CCc1nnc2n(Cc3ccccc3Cl)c(=O)c3ccccc3n12)Nc1ccc(F)c(F)c1 ?
D1 agonist: 0; TRHR agonist: 0; D1 antag: 9; TRHR PAM: -1; D1 PAM: 1

What do the screens show for `CC(=O)Nc1ccc(SC[C@H](Cc2ccccc2)N2CC[C@@H](O)CCC2=O)cc1`?
D1 agonist: -1; TRHR agonist: 0; D1 antag: -18; TRHR PAM: 0; D1 PAM: -1

Results for Cn1c(=O)oc2cc(S(=O)(=O)N3CCCC(C(=O)NCCc4ccccc4)C3)ccc21 (configuration not stated) ?
D1 agonist: 0; TRHR agonist: -1; D1 antag: -4; TRHR PAM: -2; D1 PAM: -3

How did COC(=O)c1cccc(C23CC4(C2)[C@H](CN(Cc2ccc(-c5ccccc5)cc2)[C@@H]4c2ccccc2)C3c2ccc(Cl)nc2)c1 (some centres not stated) do in these assays?
D1 agonist: 2; TRHR agonist: 0; D1 antag: -36*; TRHR PAM: 6; D1 PAM: -9

What do the screens show for `COc1cccc(-c2nc3c(C#N)c[nH]n3c2NC2CCCC2)c1OC`?
D1 agonist: 6; TRHR agonist: 0; D1 antag: -52*; TRHR PAM: -8; D1 PAM: -3

What do the screens show for `Cc1c(Cl)cccc1NC(=O)CSc1ncc(S(=O)(=O)c2ccc(C(C)C)cc2)c(=O)[nH]1`?
D1 agonist: 16; TRHR agonist: 0; D1 antag: 3; TRHR PAM: -7; D1 PAM: -4

What do the screens show for `COc1cccc(NC(=O)CCc2ccccc2)c1`?
D1 agonist: -2; TRHR agonist: -1; D1 antag: -44*; TRHR PAM: -1; D1 PAM: 1

How did O=C(Nc1ccc(Cl)cc1)NC1CCCCC1Cc1ccco1 (configuration not stated) do in these assays?
D1 agonist: 5; TRHR agonist: 1; D1 antag: -34*; TRHR PAM: -6; D1 PAM: -9

Results for O=C(CSC1=NS(=O)(=O)c2cc(Cl)ccc2N1)c1ccc(Cl)cc1 ?
D1 agonist: 7; TRHR agonist: 0; D1 antag: -8; TRHR PAM: 4; D1 PAM: 0

What do the screens show for `O=C(CCC1CCCC1)NCCCNC(=O)CCC1CCCC1`?
D1 agonist: 0; TRHR agonist: 1; D1 antag: -9; TRHR PAM: 2; D1 PAM: 2

How did CN(C)CCNc1ccc(Cl)cc1[N+](=O)[O-] do in these assays?
D1 agonist: 6; TRHR agonist: 0; D1 antag: -15; TRHR PAM: 0; D1 PAM: 2

What do the screens show for `COc1ccc(CN2CCN(C(=O)c3cccs3)CC2)c(OC)c1OC`?
D1 agonist: 5; TRHR agonist: 0; D1 antag: -34*; TRHR PAM: 4; D1 PAM: -3

What do the screens show for `c1cnc(N2CCN(c3ncc4c(n3)CCNC4)CC2)nc1`?
D1 agonist: 8; TRHR agonist: -1; D1 antag: 21; TRHR PAM: -3; D1 PAM: -1

How did Cc1nc(C)c(-c2ccc(SCC(=O)Nc3cccc(F)c3)nn2)s1 do in these assays?
D1 agonist: 10; TRHR agonist: -1; D1 antag: -32*; TRHR PAM: 7; D1 PAM: 2

What do the screens show for `C#CCOCCOCCOCCNc1nc(N2CCN(C(=O)CCCCCCCCCCNC(=O)[C@@H](CCC(=O)O)n3cc(CCCCCN)nn3)CC2)nc(N2CCN(C(=O)CCCCCCCCCCNC(=O)[C@H](CO)n3cc(CCCSC)nn3)CC2)n1`?
D1 agonist: 17; TRHR agonist: 2; D1 antag: 24; TRHR PAM: 1; D1 PAM: -3

What do the screens show for `O=C(CSc1c2c(nc3ccccc13)CCC2)Nc1ccc(F)cc1F`?
D1 agonist: -1; TRHR agonist: -1; D1 antag: -36*; TRHR PAM: -8; D1 PAM: -2

How did COC(=O)C1(C)CCc2cc(OC)ccc2C1=O (configuration not stated) do in these assays?
D1 agonist: 0; TRHR agonist: 0; D1 antag: -46*; TRHR PAM: 2; D1 PAM: 5

Results for CCOc1ccc(S(=O)(=O)N2CCC(C(=O)N3CCCCCC3)CC2)cc1Cl ?
D1 agonist: 9; TRHR agonist: 0; D1 antag: -40*; TRHR PAM: -5; D1 PAM: -8

Results for CCOC(=O)c1cc(S(=O)(=O)Nc2ccc(OC(F)(F)F)cc2)[nH]n1 ?
D1 agonist: 4; TRHR agonist: 0; D1 antag: -14; TRHR PAM: -3; D1 PAM: -1

Results for CN(C)S(=O)(=O)c1ccc(S(=O)(=O)N2CCN(CCC#N)CC2)cc1 ?
D1 agonist: -1; TRHR agonist: 0; D1 antag: -33*; TRHR PAM: 7; D1 PAM: -4

Assay outcomes as filed in PubChem BioAssay.
